Holding throughout (assay): NCI-60 one-dose screen, 48 h (100 = growth as untreated, 0 = no growth, -100 = all killed)
What all share (conditions): 10 µM unless noted

Assay [1] deals with SR leukemia.
Assay [2] has as its system RPMI-8226 leukemia.
Assay [3] relates to OVCAR-8 ovarian.
Assay [4] concerns OVCAR-5 ovarian.
The test system of assay [5] is OVCAR-4 ovarian.
The test system of assay [6] is SK-OV-3 ovarian.
For assay [7], the system named is IGROV1 ovarian.
Assay [8] concerns OVCAR-3 ovarian.
The test system of assay [9] is HS 578T breast.
The test system of assay [10] is NCI/ADR-RES ovarian.
Assay [11] concerns T-47D breast.
In assay [12] the test system is BT-549 breast.
Assay [13] relates to MDA-MB-435 melanoma.
In assay [14] the test system is SW-620 colon.
Assay [15] concerns MCF7 breast.
Assay [16] has as its system HCT-116 colon.
Assay [17] has as its system HCC-2998 colon.
Assay [18] concerns KM12 colon.

This is part of a sample that, as a whole, favours compounds with a hit. Of some 83,000 tested, about 20% had one in any assay.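 The endpoint reported here, percent growth, reads 100 for growth as untreated, 0 for no net growth and -100 for all cells dead.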 A number with no mark means an inactive call. Calls of active or inactive are those of the source. Rule for the calls: active = growth percent below 10; inactive = the rest.

On to `COc1ccc(-c2nnc(COc3ccc(NC(=O)Nc4ccc(Cl)c(C(F)(F)F)c4)cc3F)o2)cc1`, for which the growth in assay [1] was -30.1% (active); in assay [2] it was -26.2% (active); in [3], 14.5%; in [4] it was 8.75% (active); in [5] it was 20.2%; in assay [6], 22.1%. Also, the growth in assay [7] was 26%; in assay [8], -0.826% (active); in assay [9] it was 19.1%; in assay [10], 5.91% (active); in assay [11], 9.17% (active); in [12], -2.18% (active). Also, the growth was 4.03% (active) in assay [13]; 9.95% (active) in assay [14]; 2.31% (active) in assay [15]; 4.43% (active) in assay [16]; 13.8% in assay [17]; 4.64% (active) in assay [18].

`Cc1ccc(S(=O)(=O)NCCCNc2nccc(-c3c(-c4ccccc4)nc4sccn34)n2)cc1`: the growth is 33.9% in assay [1]; 25.6% in assay [2]; 37.9% in [3]; 117% in [4]; 48.4% in assay [5]; 57.9% in assay [6]. The growth is 35.7% in assay [7]; 38% in [8]; 74.9% in assay [9]; 49% in assay [10]; 39.9% in assay [11]; 38.9% in assay [12]. Further, the growth was 34% in assay [13]; 58.1% in assay [14]; 42.8% in assay [15]; 15.2% in [16]; 93.9% in assay [17]; 18.6% in [18].

As for `CC1=NN2C(=NC3=C(CCC/C3=C\c3ccc(Cl)cc3)C2c2ccc(Cl)cc2)S1` (stereo not drawn), the growth in assay [1] is 64.5%; in [2], -18.4% (active); in [3] it was 90.2%; in assay [4] it was 103%; in assay [5], 86.8%; in [6], 115%. The growth is 103% in assay [7]; 108% in assay [8]; 101% in assay [9]; 106% in assay [10]; 89.1% in [11]; 97.9% in assay [12]. Besides, the growth in assay [13] was 45.8%; in assay [14], 97.3%; in assay [15], 24.2%; in [16], -37.2% (active); in assay [17], 80.6%; in assay [18], 77.2%.

Regarding `CCCC1OC(c2ccc(C(C)C)cc2)OCC1CC` (stereo not drawn), the growth in [1] was 91.7%; in assay [2] it was 104%; in assay [3], 96.7%; in [4], 101%; in [5] it was 112%; in [6], 85.5%. In addition, the growth in assay [7] was 112%; in assay [8], 107%; in assay [9], 99.6%; in assay [10], 105%; in [11] it was 85.7%; in assay [12], 102%. For the same compound, the growth in assay [13] is 105%; in [14], 112%; in assay [15], 94.7%; in [16], 93.9%; in assay [17], 103%; in [18], 107%.

With `CC(Br)C(Br)c1cc2c(cc1Br)OCO2` (stereo not drawn), the growth in assay [1] was 98.6%; in assay [2], 105%; in [3] it was 100%; in [4], 98.6%; in assay [5], 105%; in assay [6] it was 84%. For the same compound, the growth in assay [7] is 97.5%; in assay [8], 107%; in [9], -96.5% (active); in assay [10], 99.1%; in assay [11] it was 73.7%; in assay [12] it was 100%. Also, the growth in [13] was 97.9%; in [14], 109%; in [15], 93.9%; in assay [16] it was 88.5%; in [17] it was 96%; in [18] it was 103%.

Consider `COc1ccc(C2SCC(=O)N2NC(=O)c2ccc(NC(=O)c3ccccn3)cc2)cc1OC` (stereo not drawn), for which the growth in assay [1] is 90.9%; in [2] it was 96.3%; in [3] it was 98%; in assay [4] it was 100%; in assay [5], 100%; in assay [6] it was 102%. The growth in assay [7] is 101%; in assay [8], 101%; in [9] it was 102%; in assay [10], 105%; in assay [11] it was 97.8%; in [12] it was 102%. For the same compound, the growth was 104% in assay [13]; 104% in assay [14]; 100% in [16]; 104% in [17]; 95.8% in [18].

As for `Nc1nc(-c2cc3ccccc3o2)cc(=O)c(=O)[nH]1`, the growth in assay [1] is 90.9%; in assay [2] it was 95.7%; in assay [3] it was 107%; in assay [4], 105%; in assay [5], 102%; in assay [6], 96.7%. Also, the growth in [7] was 100%; in assay [8] it was 102%; in assay [9] it was 88.2%; in assay [10] it was 109%; in [11], 104%; in assay [12] it was 106%. Besides, the growth was 105% in assay [13]; 102% in assay [14]; 91% in [15]; 110% in [16]; 105% in assay [18].

In the case of `Nc1ccccc1C#C/C=C\C#Cc1cccc(O)c1`, the growth in assay [1] was 13%; in assay [2] it was 34%; in assay [3], 84.9%; in assay [4] it was 62.6%; in assay [5], 45%; in assay [6] it was 74.4%. Besides, the growth in assay [7] was -19.5% (active); in assay [8], 43%; in assay [9], 64.3%; in assay [10], 31.8%; in assay [11] it was 55.2%; in assay [12], 44.8%. Also, the growth was 6.89% (active) in assay [13]; 32.4% in assay [14]; 35.9% in assay [15]; 42.3% in assay [16]; 41.3% in assay [17]; 27.9% in assay [18].

On to `COc1ccc(/C=C/C(=O)c2cc(OC)c(OC)c(OC)c2)cc1OCc1cn(Cc2ccc(F)cc2)nn1`, for which the growth is 3.34% (active) in assay [1]; 1.66% (active) in assay [2]; 15% in assay [3]; 50.4% in assay [4]; 43.4% in assay [5]; 76.6% in [6]. The growth is 85.9% in [7]; 21.7% in assay [8]; 82.6% in assay [9]; 16.5% in assay [10]; 50.4% in assay [11]; 25.7% in assay [12]. Besides, the growth in assay [13] was 5.55% (active); in assay [14], 15.4%; in assay [16] it was 15%; in assay [17], 101%; in assay [18], 6.55% (active).

On to `COc1ccc(/C=C/C(=O)c2cccc(B(O)O)c2)cc1O`, for which the growth was 6.45% (active) in [1]; 5.96% (active) in assay [2]; 60.1% in [3]; 88.4% in [4]; 73.9% in assay [5]; 58.1% in assay [6]. Besides, the growth in assay [7] is 18.2%; in assay [8] it was -6.95% (active); in [9], 32.9%; in assay [10], 48.9%; in [11] it was 32.4%; in [12], 13.9%. For the same compound, the growth in assay [14] was 9.61% (active); in assay [15], 24.3%; in assay [16], 3.16% (active); in [17], 54.3%; in assay [18], 3.44% (active).

As for `O=C1OC(c2ccccc2)=N/C1=C\c1ccc([N+](=O)[O-])cc1`, the growth in [1] was 97.3%; in assay [2], 102%; in assay [3], 111%; in assay [4], 92.8%; in [5], 114%; in [6], 109%. Besides, the growth in [7] was 100%; in [8], 106%; in assay [9], 82.6%; in [10], 104%; in [11] it was 106%; in assay [12], 101%. Further, the growth in assay [13] is 106%; in assay [14] it was 92.4%; in [15], 103%; in assay [16], 97.8%; in assay [17], 108%; in assay [18], 94.5%.

Regarding `CC[C@H](C)[C@@H]1NC(=O)[C@H]([C@@H](C)O)NC(=O)C(Cc2ccccc2)NC(=O)[C@@H]2CCCN2C(=O)C(C(C)C)NC(=O)C(Cc2ccccc2)NC(=O)CNC(=O)[C@@H]2CCCN2C1=O` (stereo partly drawn), the growth was 20.1% in [1]; 7.56% (active) in [2]; 68.3% in [3]; 89.9% in [4]; 60% in assay [5]; 78.4% in [6]. The growth in assay [7] is 63.6%; in [8], 57.6%; in [9], 59.2%; in assay [10], 64.5%; in [13] it was 74%; in assay [14], 68.3%. Also, the growth in [15] was 67.4%; in [16] it was 18.8%; in assay [17] it was 88.2%; in [18], 59.2%.

`COc1cc(CCn2nnc3c(Nc4ccc(N5CCOCC5)cc4)ncnc32)cc(OC)c1`: the growth in assay [1] was 64.2%; in assay [2] it was 72.8%; in assay [3] it was 109%; in assay [4] it was 95.3%; in assay [5], 91.1%; in assay [6] it was 112%. Also, the growth is 110% in [7]; 92.8% in assay [8]; 91.2% in assay [9]; 86.3% in assay [10]; 68.2% in assay [13]; 90.8% in assay [14]. Also, the growth in [15] was 102%; in assay [16] it was 101%; in assay [17] it was 99.7%; in assay [18], 81.6%.

In the case of `CC(=O)Nc1ccc(S(=O)(=O)N2C(=O)CCC2C(=O)Nc2ccccc2)cc1` (stereo not drawn), the growth in assay [1] was 28%; in assay [2], 26.7%; in assay [3] it was 40.4%; in assay [4], 58.4%; in assay [5], 39.9%; in [6], 57.5%. For the same compound, the growth in assay [7] is 28.9%; in [8], 28.1%; in assay [9] it was 63.1%; in [10], 41.5%; in assay [11], 17.6%; in assay [13], 27.7%. Also, the growth in assay [14] is 30.2%; in [15] it was 19.2%; in assay [16], 26.5%; in [17] it was 30.5%; in assay [18], 12.4%.

Consider `COc1ccc(NC(=S)/N=c2\oc3c(OC)cccc3cc2-c2cc3ccccc3[nH]2)cc1`, for which the growth in [1] is 103%; in assay [2], 105%; in [3], 54.8%; in [4], 91.5%; in assay [5] it was 56.4%; in assay [6], 69.4%. In addition, the growth was 63.1% in assay [7]; 79.7% in [8]; 36.4% in assay [9]; 56.7% in [10]; 77.2% in assay [13]; 84.3% in assay [14]. Moreover, the growth in assay [15] was 81%; in assay [16], 64.7%; in [17], 101%; in [18], 73.2%.

In the case of `CCOC(=O)CC/C(C)=N\Nc1ccc([N+](=O)[O-])cc1`, the growth in [1] was 39%; in assay [2], 59.8%; in [3], 56.9%; in assay [4] it was 84.3%; in [5] it was 77.2%; in [6], 57.8%. Besides, the growth in [7] is 71%; in assay [8] it was 86.1%; in assay [9] it was 88.6%; in assay [10] it was 80.3%; in assay [11], 41.8%; in assay [13], 28.4%. Also, the growth in assay [14] was 57.2%; in [15], 79.9%; in assay [16] it was 48.7%; in [17], 60.4%; in [18] it was 22.2%.

Take `Nc1c(C(=O)Nc2ccccc2)sc2nc3c(cc12)CN(Cc1ccccc1)CC3`: the growth is 55.6% in assay [1]; 79.6% in assay [2]; 74.8% in [3]; 78.5% in assay [4]; -14.7% (active) in assay [5]; 39.2% in assay [6]. In addition, the growth in assay [7] is 77.9%; in [8], 56.6%; in assay [9], 11.1%; in [10], 71%; in assay [11] it was 60.9%; in assay [13], 52.1%. Also, the growth in assay [14] was 76.9%; in [15] it was 77.9%; in assay [16], 65.1%; in [17] it was 79.1%; in [18], 56.4%.
